# Results reported in PubChem BioAssay (NCI).
# Where “and” joins values, the source holds several entries; their conditions need not be identical. Identical values can stand only once. The panel holds about 79,000 compounds, 15% with a hit somewhere; the sample as a whole holds those more often. A structure can be active in one record and inactive in another. Calls of active or inactive are those of the source. No stated cut-off is given here; in the data, active means growth inhibition above about 70%; inactive means the rest.
# Assay: NCI Yeast Anticancer Drug Screen. Data for the rad50 strain (AID 155);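 further: 0% = growth of vehicle-only cultures of the same strain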
# Conditions: S. cerevisiae rad50 strain growth inhibition; at 50.0 µM (retest, dose inferred, filed as 5.0); stronger effect = higher value
# How it was run: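 Compounds were tested on a yeast strain with an engineered DNA damage repair alteration; the reported value is growth inhibition normalised to vehicle treatment.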
row,Structure (SMILES),growth inhibition
1,O=C1C(CN2CCCCC2)CCCC1CN1CCCCC1 (stereo unspecified),25% (inactive)
2,NC(=O)c1cc(Br)cc(Br)c1O,79% (active)
3,CN(C)c1ccc(/C=C/c2ccc3ccccc3[n+]2C)cc1,98% (active)
4,C1=C(CN2CCCCC2)COc2ccccc21,30% (inactive)
5,O=C1Nc2ccccc2C1(O)C/C(=N/O)c1ccc2ccccc2c1 (stereo unspecified),36% (inactive)
6,CC(C)(S)C(N)C(=O)O (stereo unspecified),4% (inactive)
7,COC(=O)[C@@H](NS(=O)(=O)CC12CCC(CC1)C2(C)C)C(C)(C)C,50% (inactive)
8,CN(CCN1C(=O)c2cccc3cccc(c23)C1=O)CCN1C(=O)c2cccc3cccc(c23)C1=O,96% (active)
9,CN(C)CCCN=c1c2ccccc2n(O)c2cccc([N+](=O)[O-])c12,2% (inactive)
10,O=C(/C=C/c1ccc(Cl)cc1)NC1C=Nc2ccc([N+](=O)[O-])cc2NC1=O (stereo unspecified),94% (active)
11,O=C(CC(=O)CC(O)(c1ccccc1)c1ccccc1)CC(=O)c1ccccc1,95% (active)
12,O=C(c1ccc(Cl)cc1)C(O)c1ccc(Cl)cc1 (stereo unspecified),27% (inactive) and 74% (active)
13,COc1ccc2c(c1)C(Cc1ccc(Oc3ccc(CC4c5cc(OC)ccc5CC[N+]4(C)C)cc3)cc1)[N+](C)(C)CC2 (stereo unspecified),62% (inactive)
14,O=C(NO)c1cccnc1,3% (inactive)
15,Oc1c(Cl)c(Cl)c(Cl)c2ccccc12,95% (active)
16,CSC1SCC2C(=O)N(C)C(C(C)C)C(=O)OCC(NC(=O)c3cnc4ccccc4n3)C(=O)NC(C)C(=O)N(C)C1C(=O)N(C)C(C(C)C)C(=O)OCC(NC(=O)c1cnc3ccccc3n1)C(=O)NC(C)C(=O)N2C (stereo unspecified),98% (active) and 97% (active)
17,O=C(O)C1(Cc2ccccc2)Cc2cc3c(cc2C1)CCC3,5% (inactive)
18,CC1=C(C(=O)Nc2c(C)cccc2C)C(c2ccc3c(c2)OCO3)C(C(=O)Nc2c(C)cccc2C)=C(C)N1,25% (inactive)
19,COc1cc2c(c3c1/c(=N/N(C)C)c1ccccc1n3C)C=CC(C)(C)O2,85% (active)

row,Structure (SMILES),growth inhibition
1,CC(=O)Nc1nc(N)c2ncn(C3OC(C(O)CO)C(O)C3O)c2n1 (stereo unspecified),1% (inactive)
2,CC(C)(Cc1nocc1C(C)(C)CC#N)c1cc(CC(C)(C)C2(C)OCCO2)no1,0% (inactive)
3,CCOC(=O)c1c[nH]c2c(ccc3cccnc32)c1=O,64% (inactive) and 66% (inactive)
4,Cc1ncc(C[n+]2cccc(CCO)c2C)c(N)n1,31% (inactive) and 48% (inactive)
5,Clc1ccc2c(c1)[nH]c1c2nc2ccccn21,95% (active)
6,O=C(O)c1ccccc1C(=O)O,8% (inactive)
7,COC1/C=C/OC2(C)Oc3c(C)c(O)c4c(c3C2=O)C(=O)C=C(NC(=O)/C(C)=C\C=C\C(C)C2OC(C)(C)OC(C2C)C(C)C(OC(C)=O)C1C)C4=O (stereo unspecified),89% (active)
8,CCN(CC)CCCn1c2cc(=O)c(=O)cc-2[nH]c2cc(C)ccc21,58% (inactive)
9,O=[N+]([O-])c1ccc(N/N=C/CC(O)(C(F)(F)F)C(F)(F)F)c([N+](=O)[O-])c1,98% (active)
10,OCc1ccccc1C(c1ccccc1)c1ccccc1,98% (active)
11,COc1ccc2[nH]c3c(C)c4ccncc4c(C)c3c2c1,99% (active)
12,CC(C)CCC[C@@H](C)[C@H]1CC[C@H]2[C@@H]3CC=C4N5CCCN=C5CC[C@]4(C)[C@H]3CC[C@]12C,98% (active)
13,CC(C)CCCC(C)C1CCC2C3CC=C4CC([n+]5cccc6ccccc65)CCC4(C)C3CCC12C (stereo unspecified),90% (active)
14,O=C1/C(=C/c2ccc(Cl)cc2)CNC/C1=C\c1ccc(Cl)cc1,79% (active) and 71% (active)
15,CCn1c2ccccc2c2ccc(N=Cc3ccc(N(C)C)cc3)cc21,78% (active)
16,O=C1NC(=O)c2cc([N+](=O)[O-])ccc21,12% (inactive)
17,O=c1[nH]c(SCc2c(Cl)c(Cl)c(Cl)c(Cl)c2Cl)nc(=S)[nH]1,76% (active)
18,Cn1c2nc3ccccc3c-2cc2ccccc21,85% (active)
19,O=Cc1cc(Br)ccc1O,97% (active) and 85% (active)

# Same assay, conditions: S. cerevisiae rad50 strain growth inhibition; at 50.0 µM; stronger effect = higher value
row,Structure (SMILES),growth inhibition
1,O=C1C(CN2CCCCC2)CCCC1CN1CCCCC1 (stereo unspecified),13.3% (inactive) and 4.85% (inactive)
2,NC(=O)c1cc(Br)cc(Br)c1O,62.2% (inactive)
3,CN(C)c1ccc(/C=C/c2ccc3ccccc3[n+]2C)cc1,53.4% (inactive)
4,C1=C(CN2CCCCC2)COc2ccccc21,51.4% (inactive)
5,O=C1Nc2ccccc2C1(O)C/C(=N/O)c1ccc2ccccc2c1 (stereo unspecified),35.1% (inactive)
6,CC(C)(S)C(N)C(=O)O (stereo unspecified),-12.3% (inactive) and -14.5% (inactive) and 21.1% (inactive)
7,COC(=O)[C@@H](NS(=O)(=O)CC12CCC(CC1)C2(C)C)C(C)(C)C,14.2% (inactive)
8,CN(CCN1C(=O)c2cccc3cccc(c23)C1=O)CCN1C(=O)c2cccc3cccc(c23)C1=O,98.5% (active)
9,CN(C)CCCN=c1c2ccccc2n(O)c2cccc([N+](=O)[O-])c12,72.5% (active)
10,O=C(/C=C/c1ccc(Cl)cc1)NC1C=Nc2ccc([N+](=O)[O-])cc2NC1=O (stereo unspecified),95.8% (active)
11,O=C(CC(=O)CC(O)(c1ccccc1)c1ccccc1)CC(=O)c1ccccc1,98.4% (active)
12,O=C(c1ccc(Cl)cc1)C(O)c1ccc(Cl)cc1 (stereo unspecified),34.2% (inactive)
13,COc1ccc2c(c1)C(Cc1ccc(Oc3ccc(CC4c5cc(OC)ccc5CC[N+]4(C)C)cc3)cc1)[N+](C)(C)CC2 (stereo unspecified),96.8% (active)
14,O=C(NO)c1cccnc1,66.3% (inactive)
15,Oc1c(Cl)c(Cl)c(Cl)c2ccccc12,95.5% (active)
16,CSC1SCC2C(=O)N(C)C(C(C)C)C(=O)OCC(NC(=O)c3cnc4ccccc4n3)C(=O)NC(C)C(=O)N(C)C1C(=O)N(C)C(C(C)C)C(=O)OCC(NC(=O)c1cnc3ccccc3n1)C(=O)NC(C)C(=O)N2C (stereo unspecified),98.8% (active) and 91.2% (active)
17,O=C(O)C1(Cc2ccccc2)Cc2cc3c(cc2C1)CCC3,90% (active)
18,CC1=C(C(=O)Nc2c(C)cccc2C)C(c2ccc3c(c2)OCO3)C(C(=O)Nc2c(C)cccc2C)=C(C)N1,81.9% (active)
19,COc1cc2c(c3c1/c(=N/N(C)C)c1ccccc1n3C)C=CC(C)(C)O2,69.3% (inactive)

row,Structure (SMILES),growth inhibition
1,CC(=O)Nc1nc(N)c2ncn(C3OC(C(O)CO)C(O)C3O)c2n1 (stereo unspecified),1.75% (inactive) and -3.5% (inactive)
2,CC(C)(Cc1nocc1C(C)(C)CC#N)c1cc(CC(C)(C)C2(C)OCCO2)no1,-9.6% (inactive)
3,CCOC(=O)c1c[nH]c2c(ccc3cccnc32)c1=O,38% (inactive) and 38.8% (inactive)
4,Cc1ncc(C[n+]2cccc(CCO)c2C)c(N)n1,55.7% (inactive) and 46.5% (inactive)
5,Clc1ccc2c(c1)[nH]c1c2nc2ccccn21,62.9% (inactive) and 83.2% (active)
6,O=C(O)c1ccccc1C(=O)O,-29.7% (inactive) and 15.6% (inactive)
7,COC1/C=C/OC2(C)Oc3c(C)c(O)c4c(c3C2=O)C(=O)C=C(NC(=O)/C(C)=C\C=C\C(C)C2OC(C)(C)OC(C2C)C(C)C(OC(C)=O)C1C)C4=O (stereo unspecified),51.9% (inactive)
8,CCN(CC)CCCn1c2cc(=O)c(=O)cc-2[nH]c2cc(C)ccc21,10.4% (inactive)
9,O=[N+]([O-])c1ccc(N/N=C/CC(O)(C(F)(F)F)C(F)(F)F)c([N+](=O)[O-])c1,88.6% (active)
10,OCc1ccccc1C(c1ccccc1)c1ccccc1,3.45% (inactive)
11,COc1ccc2[nH]c3c(C)c4ccncc4c(C)c3c2c1,92.6% (active) and 99% (active)
12,CC(C)CCC[C@@H](C)[C@H]1CC[C@H]2[C@@H]3CC=C4N5CCCN=C5CC[C@]4(C)[C@H]3CC[C@]12C,98% (active)
13,CC(C)CCCC(C)C1CCC2C3CC=C4CC([n+]5cccc6ccccc65)CCC4(C)C3CCC12C (stereo unspecified),93.3% (active)
14,O=C1/C(=C/c2ccc(Cl)cc2)CNC/C1=C\c1ccc(Cl)cc1,76.7% (active) and 86.2% (active)
15,CCn1c2ccccc2c2ccc(N=Cc3ccc(N(C)C)cc3)cc21,61.6% (inactive)
16,O=C1NC(=O)c2cc([N+](=O)[O-])ccc21,6.65% (inactive) and 0.9% (inactive)
17,O=c1[nH]c(SCc2c(Cl)c(Cl)c(Cl)c(Cl)c2Cl)nc(=S)[nH]1,54.1% (inactive)
18,Cn1c2nc3ccccc3c-2cc2ccccc21,84% (active) and 85.2% (active)
19,O=Cc1cc(Br)ccc1O,88.7% (active) and 95.2% (active)
